In the library only some 4% were active in any assay of this set; here they are far more common.
GDH-TPI counter-1 – GDH-TPI coupling enzyme inhibitors, primary screen, artefact control for M. tuberculosis FBA inhibitor project, biochemical, absorbance, full deck | GDH-TPI coupled enzyme counterscreen, NADH absorbance | 1.2% of 360,000 active | inhibition, % at 4.8 µM; in the data active = inhibition above about 30%;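 note: 0% = DMSO wells and 100% = wells lacking the enzyme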
RecA intein inh – Mtb RecA intein splicing inhibitors, primary screen, biochemical, fluorescence, HTS | cell-free RecA intein splicing | inhibition, % (no concentration beside the values) | 0.75% of 290,000 active | AID 2221, 2009; in the data active = inhibition above about 30%;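 note: 0% = vehicle wells and 100% = reference inhibitor control wells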
Mtb UGM inh – M. tuberculosis UGM enzyme inhibitors, primary screen, biochemical, fluorescence polarization, single point | purified UGM, fluorescence polarization probe displacement | inhibition, % at 10 µM | UDP-galactopyranose mutase (Mycobacterium tuberculosis (strain ATCC 25618 / H37Rv)), … | 0.06% of 320,000 active | AID 504406, 2011; in the data active = inhibition above about 10%, passing the limit was not always enough
Target sequence (P9WIQ1 whole entry, looked up): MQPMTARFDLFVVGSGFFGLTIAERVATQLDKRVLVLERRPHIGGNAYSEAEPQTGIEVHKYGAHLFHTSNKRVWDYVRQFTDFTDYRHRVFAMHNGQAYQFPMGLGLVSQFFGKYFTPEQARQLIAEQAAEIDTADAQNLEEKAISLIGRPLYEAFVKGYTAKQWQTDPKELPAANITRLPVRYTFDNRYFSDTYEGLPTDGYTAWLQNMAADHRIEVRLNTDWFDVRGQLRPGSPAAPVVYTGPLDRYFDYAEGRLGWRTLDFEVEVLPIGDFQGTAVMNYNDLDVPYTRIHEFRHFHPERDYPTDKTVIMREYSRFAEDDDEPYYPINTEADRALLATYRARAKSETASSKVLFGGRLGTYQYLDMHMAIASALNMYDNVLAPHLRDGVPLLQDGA
FBA Mtb inh – Mtb FBA enzyme inhibitors, primary screen, biochemical, fluorescence, strain H37Rv; Fructose-bisphosphate aldolase (Mycobacterium tuberculosis (strain ATCC 25618 / H37Rv)), …; purified M. tuberculosis FBA, fluorescence read-out; inhibition, % at 1 µM; 2.3% of 360,000 active;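 note: 0% = vehicle and 100% = reference inhibitor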
Rv3671c inh – Rv3671c serine protease inhibitors, primary screen, biochemical, fluorescence polarization, M. tuberculosis H37Rv; inhibition, % at 5.96 µM; AID 2606, 2010; 0.048% of 320,000 active; P9WHR9; in the data active = inhibition above about 38%;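 note: extracellular domain of Rv3671c used as enzyme; 0% = enzyme with DMSO and 100% = no enzyme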
Mtb bLac sens – beta-lactam sensitization of Mtb H37Rv, H37Rv | M. tuberculosis H37Rv growth with meropenem, percent inhibition | inhibition, % at 25 µM | 0.27% of 330,000 active; call rule not given here;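 note: growth measured after seven days incubation then overnight dye step; 0% = bacteria only wells and 100% = bacteria with antibiotic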
Mtb FBA confirm – M. tuberculosis aldolase blockers, biochemical, fluorescence, strain H37Rv, confirmation | shares compounds with FBA Mtb inh | purified M. tuberculosis FBA, fluorescence read-out | inhibition, % at 1 µM | 78% of 5,600 active;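 note: 0% = vehicle wells and 100% = reference inhibitor wells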
GDH-TPI counter-2 – GDH-TPI coupling enzyme inhibitors, artefact control for M. tuberculosis FBA inhibitor project, biochemical, fluorescence, high throughput. inhibition, % at 1 µM. GDH-TPI coupled enzyme counterscreen. 81% of 5,600 active. AID 652141, 2013. shares compounds with FBA Mtb inh; in the data active = inhibition above about 10%
An asterisk follows results filed as active; i = inactive; x = no result shown; + = active, no number. Cut-off read from the data, not from the text of the source, unless noted: active = inhibition above about 27%; inactive = the rest.

SMILES	GDH-TPI counter-1	RecA intein inh	Mtb UGM inh	FBA Mtb inh	Rv3671c inh	Mtb bLac sens	Mtb FBA confirm	GDH-TPI counter-2
O=C(Nc1cccc(S(=O)(=O)N2CCCCC2)c1)C1CC1	-4	x	-3	-3	2	-10	x	x
N#Cc1nc(-c2ccc([N+](=O)[O-])cc2)oc1N1CCCCC1	3	-2	-1	-2	-6	1	x	x
Cc1nc2c(-c3ccc(F)cc3)c(C)[nH]n2c(=O)c1Cl	24	43*	1	42*	2	91	27	21*
Cc1ncccc1C(=O)N1CCCC(c2cc(C(=O)Nc3ccc(C(C)(C)C)cc3)no2)C1 (centres undefined)	-8	x	x	2	x	x	x	x
Clc1ccc(SCc2cn3ccccc3n2)cc1	0	3	-2	61*	-2	0	+	+
COc1ccccc1-n1c(=O)[nH]c2c(C(N)=O)nc(-c3cccnc3)nc21	28	6	0	39*	2	0	4	4
O=C(NCc1cccnc1)c1ccc(-c2ccc(Cl)cc2)o1	2	2	-1	29*	-6	-2	113*	103*
CC(C)c1ccc(CN2CCN(C(=O)CSc3nnnn3C3CC3)CC2)cc1	-12	x	3	1	-18	5	x	x
c1ccc(-c2nc3nc4ccccc4nc3n2CC2CCCO2)cc1 (centres undefined)	34*	2	-1	84*	2	-4	96*	72*
COc1ccc(NC(=O)CSc2nc3c(cc2C#N)CN(C)CC3)cc1	0	-1	0	4	-4	-3	x	x
Cc1cc(OCC(=O)NCCCn2ccnc2)c2c(C)c(C)c(=O)oc2c1	4	-5	1	76*	-7	-4	38*	29*
COc1ccccc1NC(=O)CN(c1ccccc1)S(=O)(=O)c1ccccc1	15	6	-1	8	-2	-2	x	x
Cc1cn([C@H]2C[C@H](O)[C@@H](CCC(=O)NCCc3cccs3)O2)c(=O)[nH]c1=O	x	x	x	-1	x	x	x	x
O=c1nc2ccc(Cl)cn2c2ccc(S(=O)(=O)N3CCCCC3)cc12	11	-20	1	60*	1	0	1	5
COc1cc(Cn2c(N)c(C#N)c3nc4ccccc4nc32)cc(OC)c1	17	-8	1	109*	-6	-5	+	173*
CCOc1cccc(-c2cc(NCCc3ccccn3)n3nccc3n2)c1	7	x	x	35*	x	x	87*	71*
O=C1NC(c2ccc(Br)cc2)Nc2ccccc21 (centres undefined)	10	-3	-1	42*	1	2	102*	95*
COCc1c(Br)c(C)[nH]c(=O)c1C#N	18	1	-2	32*	2	11	71*	50*
CCC1CCCN1Cn1cnc2c([nH]c3ccc(OC)cc32)c1=O (centres undefined)	10	1	3	54*	0	-10	94*	74*
COc1cccc(C(=O)N2[C@H](COCc3ccccc3)C=CS2(=O)=O)c1	x	x	x	-1	x	x	x	x
COc1cccc(/C=C2\Sc3ccc(C(=O)NCc4cccnc4)cc3N(C)C2=O)c1	0	-1	4	3	-18	99	x	x
CCN1CCCC1CNC(=O)c1[nH]c2ccc(OC)cc2c1C (centres undefined)	8	1	4	45*	3	7	+	+
COc1ncccc1-c1nnn(-c2ccc(Cl)nc2)n1	17	2	3	27*	-1	-7	+	+
COc1cccc(C(NC(C)=O)c2nc(-c3ccc(OC)nc3)cs2)c1 (centres undefined)	3	x	x	-2	x	x	x	x
Cc1cccc(NC(=O)Cn2c(O)c(N=NC(N)=S)c3ccccc32)c1	26	5	0	35*	-5	-8	187*	146*
SMILES	GDH-TPI counter-1	RecA intein inh	Mtb UGM inh	FBA Mtb inh	Rv3671c inh	Mtb bLac sens	Mtb FBA confirm	GDH-TPI counter-2
O=C(NCCCN1CCc2ccccc2C1)Nc1ccc(Br)cc1	6	4	-1	4	1	2	x	x
COc1cccc(CNC(=O)Cn2cc([N+](=O)[O-])cn2)c1	19	3	-1	2	1	-7	x	x
O=C(CCNS(=O)(=O)c1ccc(Br)cc1)NCCc1ccc(Cl)cc1	3	-1	3	-1	-2	4	x	x
CC1(Cc2ccc3c(c2)OCO3)C(=O)Nc2c(Cl)ccc(Cl)c21 (centres undefined)	-1	x	x	-2	x	x	x	x
NC(=O)c1oc2ccc(Cl)cc2c1N	5	-1	0	87*	-3	1	100*	69*
CCOC(=O)c1[nH]c2ccc(OC)cc2c1NC(=O)CN1CCSCC1	7	x	3	44*	6	0	68*	52*
Cc1cccn2cc(-c3ccc(Cl)cc3)nc12	6	x	0	20	8	16	x	x
Cc1c(CC(=O)O)c(=O)oc2cc(OCc3ccc(Br)cc3)ccc12	17	1	-2	86*	-2	-7	139*	122*
CCc1noc(C)c1C(=O)Nc1ccc(C(F)(F)F)cc1	5	-2	1	1	-4	-19	x	x
C[C@]12CC[C@H](O)CC1=CCC1C2CC[C@@]2(C)C1CC[C@@H]2NC(=O)[C@@H](N)Cc1cnc[nH]1 (some centres undefined)	12	x	x	1	x	x	x	x
N#Cc1ccc(OCC(=O)NC2CCCCCC2)cc1	8	x	0	0	4	0	x	x
CCOc1ccc2oc(C(=O)OCC(=O)NCC3CCCO3)c(C)c2c1 (centres undefined)	4	x	x	39*	x	x	17	13*
CN(Cc1cccc(F)c1)C(=O)C1CC(=O)N(c2ccc3c(c2)OCCO3)C1 (centres undefined)	1	x	-1	35*	2	-7	+	+
CCCC(=O)Nc1nnc(-c2ccc3c(c2)OCO3)s1	6	0	-1	38*	1	-4	115*	103*
CCN(C(=O)COc1ccc2ccc(=O)oc2c1)C1CCCCC1	8	x	1	35*	4	3	72*	51*

Screening data: PubChem BioAssay, several laboratories
